A short description of assay [1]: resazurin metabolic signal in HepG2 cells – cell-based, resazurin fluorescence, 24 h, PK04 Diversity Set, profiling panel (AID 1172). Further: test concentration not given here. To be noted: HepG2 viability, higher = more signal.
Assay [2] can be described thus: budding yeast growth changes without added modifier – OD600, strain BY4716, 24 h, basal condition, primary screen (AID 1173). The conditions noted are these: S. cerevisiae BY4716 growth, OD600, 24 h; higher = more signal, called active from +8 up or from −8 down.
Assay [3] can be described thus: viability profiling in MM1S myeloma cells – cell-based, resazurin fluorescence, basal, 24 h, PK04 Diversity Set, profiling panel (AID 1174).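 Further: MM1S multiple myeloma cell line; test concentration not given here.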 To be noted: higher = more signal, called active from +8 up or from −8 down.
Assay [4] has as its target Dihydroorotate dehydrogenase (quinone), mitochondrial (Plasmodium falciparum (isolate 3D7)) (UniProt Q08210). The experiment in a line: inhibition of P. falciparum DHODH – biochemical, C-terminal His tag, absorbance 600 nm, primary screen (AID 1175).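 Further: recombinant parasite enzyme with a five histidine tag at its C terminus; test concentration not given here.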 To be noted: PfDHODH enzyme, DCIP absorbance 600 nm; higher = more signal, called active from +8 up or from −8 down.
Assay [5] is described as follows: inhibition of PAO1 biofilm formation – strain PAO1, LB-PBS medium, absorbance 600 nm, primary screen (AID 1176). Further: test concentration not given here. The conditions noted are these: P. aeruginosa PAO1 growth/biofilm, A600, 12 h; higher = more signal.
Assay [6] can be described thus: growth modulation of vineyard yeast isolate – strain RM11-1a, OD600, basal, 24 h, primary screen (AID 1177).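 Further: cultures grown under basal conditions with no added stressor; test concentration not given here.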 To be noted: S. cerevisiae RM11-1a growth, OD600, 24 h; higher = more signal, called active from +8 up or from −8 down.
Assay [7] in a line: growth of efflux-deficient E. coli DRC39 – strain DRC39, OD650, 24 h, E. coli filamentation inducers, primary screen (AID 1178).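 Further: growth measured as culture turbidity by optical density at 650 nm; test concentration not given here.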 The conditions noted are these: E. coli DRC39 acrAB, higher = more signal, called active from +8 up or from −8 down.
Assay [8] in a line: growth of efflux-deficient E. coli DRC39 – strain DRC39, OD650, 48 h, E. coli filamentation inducers, primary screen (AID 1179).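 Further: screen aims at cell division blockers that make cells filament.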 To be noted: E. coli DRC39 delta-acrAB growth, higher = more signal, called active from +8 up or from −8 down.
Assay [9] in a line: viability profiling in RPMI8226 myeloma cells – cell-based, resazurin fluorescence, basal, 24 h, PK04 Diversity Set, profiling panel (AID 1180).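 Further: RPMI8826 multiple myeloma cell line at 5000 cells per well; test concentration not given here.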 To be noted: higher = more signal.
Assay [10] deals with E3 ubiquitin-protein ligase XIAP (Homo sapiens) (UniProt P98170). The experiment in a line: small molecules binding XIAP protein – biophysical, small-molecule microarray, fluorescence 635 nm, primary screen (AID 1181).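 Further: score merges 667 nm emission and signal to noise over triplicate slides.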 The conditions noted are these: higher = more signal.
Chain of E3 ubiquitin-protein ligase XIAP (Homo sapiens) (P98170 whole entry, looked up): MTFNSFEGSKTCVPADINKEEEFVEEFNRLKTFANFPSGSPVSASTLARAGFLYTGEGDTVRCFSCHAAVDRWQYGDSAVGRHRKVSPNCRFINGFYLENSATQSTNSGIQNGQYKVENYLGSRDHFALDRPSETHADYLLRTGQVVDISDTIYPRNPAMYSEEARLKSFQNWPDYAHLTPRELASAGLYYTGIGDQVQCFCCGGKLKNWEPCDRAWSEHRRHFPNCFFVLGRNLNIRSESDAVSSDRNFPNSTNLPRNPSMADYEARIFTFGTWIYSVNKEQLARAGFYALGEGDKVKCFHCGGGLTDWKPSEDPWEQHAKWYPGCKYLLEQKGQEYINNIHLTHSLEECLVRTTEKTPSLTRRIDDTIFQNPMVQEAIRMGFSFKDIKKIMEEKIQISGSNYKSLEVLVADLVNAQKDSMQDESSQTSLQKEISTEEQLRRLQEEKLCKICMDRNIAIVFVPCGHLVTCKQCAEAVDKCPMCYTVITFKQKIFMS

Active and inactive are the calls of the source. Unless noted, how the calls were made is not given here.

This is an account of results in PubChem BioAssay.

Chain of Dihydroorotate dehydrogenase (quinone), mitochondrial (Plasmodium falciparum (isolate 3D7)) (Q08210 whole entry, looked up): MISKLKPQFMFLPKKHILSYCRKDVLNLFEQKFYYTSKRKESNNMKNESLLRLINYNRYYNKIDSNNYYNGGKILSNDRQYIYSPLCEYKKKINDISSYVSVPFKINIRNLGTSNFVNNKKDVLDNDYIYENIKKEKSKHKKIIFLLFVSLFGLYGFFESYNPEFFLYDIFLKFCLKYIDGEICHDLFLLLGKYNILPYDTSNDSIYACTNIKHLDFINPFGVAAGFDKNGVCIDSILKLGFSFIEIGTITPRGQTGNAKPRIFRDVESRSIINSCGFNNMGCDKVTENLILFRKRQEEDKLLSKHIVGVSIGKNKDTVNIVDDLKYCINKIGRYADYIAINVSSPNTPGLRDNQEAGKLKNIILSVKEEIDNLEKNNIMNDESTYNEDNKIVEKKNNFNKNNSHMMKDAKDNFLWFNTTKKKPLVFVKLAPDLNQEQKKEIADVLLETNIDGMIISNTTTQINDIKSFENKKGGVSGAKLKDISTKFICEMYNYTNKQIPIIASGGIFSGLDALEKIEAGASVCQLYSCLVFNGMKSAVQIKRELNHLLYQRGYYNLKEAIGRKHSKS

Take `CN(C)CCCCCCNC(=O)[C@H]1C[C@H]2C(=O)N[C@@H](CCCCN)C(=O)N2[C@H]1c1cccc(OCCO)c1`: the z-score is -0.0616 in [1]; -1.69 (inactive) in assay [2]; -0.0889 (inactive) in [3]; 0.0346 (inactive) in assay [5]; -0.533 (inactive) in assay [6]; 0.422 (inactive) in assay [7]. The z-score was -0.02 (inactive) in assay [8] and -0.614 in assay [9]. Moreover, the composite z-score in assay [4] is -0.692 (inactive); in assay [10] it was 2.02.

Turning to `C=C(CCCC)C(=O)CC[C@@H](OC(=O)c1ccccc1-c1ccccc1C(=O)O)c1ccc(OCCO)cc1`, the z-score is -0.268 in [1]; -1.78 (inactive) in assay [2]; -0.276 (inactive) in [3]; 0.956 (inactive) in assay [5]; -0.585 (inactive) in [6]; -0.0062 (inactive) in assay [7]. The z-score is -0.297 (inactive) in assay [8] and 0.692 in [9]. Also, the composite z-score is -1.25 (inactive) in assay [4] and -0.182 in assay [10].

As for `[N-]=[N+]=Nc1ccccc1[C@H]1OC(c2ccc(OCCCO)cc2)=N[C@@]1(CCS(=O)(=O)c1ccccc1)C(=O)NCC(O)CO` (stereo not given in full), the z-score was -0.14 in assay [1]; -0.484 (inactive) in [2]; -0.0646 (inactive) in assay [3]; 0.854 (inactive) in assay [5]; -0.129 (inactive) in assay [6]; -0.117 (inactive) in [7]. Besides, the z-score in assay [8] is -0.878 (inactive); in assay [9], -0.389. Further, the results for the composite z-score in assay [4] and in [10] were 1.01 (inactive) and 0.0727, respectively.

As for `COc1ccc(CCNC(=O)[C@@]2(C)c3ccccc3C(=O)N(C(C)C)[C@H]2c2ccc(CO)cc2)cc1`, the z-score is -0.848 in assay [1]; -0.51 (inactive) in [2]; 0.0132 (inactive) in assay [3]; -0.149 (inactive) in assay [5]; -0.54 (inactive) in assay [6]; -0.166 (inactive) in assay [7]. The z-score was 0.0299 (inactive) in assay [8] and 0.332 in assay [9]. The composite z-score in [4] is 0.12 (inactive); in [10], -0.252.

For the compound `CCCC[C@H]1OB(O)C[C@H]2C1=C(COC)C[C@H]1C(=O)N(C)C(=O)[C@H]12`, the z-score was -0.627 in assay [1]; -1.56 (inactive) in assay [2]; -0.227 (inactive) in [3]; 0.118 (inactive) in [5]; -1.11 (inactive) in [6]; -0.748 (inactive) in assay [7]. Also, the z-score in [8] was -0.595 (inactive); in [9], -0.45. Further, the composite z-score in assay [4] was -0.682 (inactive); in [10] it was 0.144.

Take `CC(C)=CCCC(C)=CC(O)C1C=CC2C(=O)N(C)C(=O)C2N1Nc1ccccc1` (stereo not given): the z-score was -1.34 in assay [1]; -4.94 (inactive) in assay [2]; -1.37 (inactive) in [3]; 1.51 (inactive) in assay [5]; 0.938 (inactive) in assay [6]; -0.261 (inactive) in assay [7]. The values for the z-score in assay [8] and in [9] were 0.0052 (inactive) and -2.03, respectively. Further, the composite z-score in [4] was 0.0684 (inactive); in assay [10], 0.123.

As for `COc1ccc(-c2cc3c(c(-c4ccc(Oc5ccccc5)cc4)n2)[Si](C(C)C)(C(C)C)OC3)cn1`, the z-score in assay [1] was -1.05; in assay [2], 1.07 (inactive); in assay [3], -0.29 (inactive); in assay [5], -0.0391 (inactive); in [6], 1.24 (inactive); in assay [7], -0.794 (inactive). In addition, the z-score was -0.973 (inactive) in assay [8] and -0.698 in assay [9]. In addition, the composite z-score in assay [4] was 0.568 (inactive); in assay [10], -0.0326.

Take `O=C(NC1CC1)[C@@H]1c2ccccc2C(=O)N(Cc2ccccc2Cl)[C@H]1c1ccc(CO)cc1`: the z-score is 0.382 in [1]; -2.09 (inactive) in assay [2]; -0.0621 (inactive) in assay [3]; 0.994 (inactive) in assay [5]; -2.66 (inactive) in assay [6]; 1.28 (inactive) in assay [7]. Moreover, the results for the z-score in [8] and in [9] were 1.49 (inactive) and 0.69, respectively. Also, the composite z-score was -1.36 (inactive) in [4] and 0.0297 in assay [10].

Take `COCCOC(=O)N1C(=O)[C@@]2(c3ccccc31)[C@H](c1ccc(O)cc1)N1[C@H](c3ccccc3)[C@H](c3ccccc3)OC(=O)[C@H]1[C@@H]2C(=O)Nc1nc2ccccc2s1`: the z-score in assay [1] was -0.175; in assay [2], 0.183 (inactive); in [3], -1.1 (inactive); in assay [5], 0.995 (inactive); in assay [6] it was 0.941 (inactive); in assay [7], 0.411 (inactive). Besides, the z-score is 1.37 (inactive) in assay [8] and -0.456 in [9]. Besides, the composite z-score in assay [4] was 0.553 (inactive); in assay [10], -0.02.

As to `COCCCNC(=O)[C@@]1(C)c2ccccc2C(=O)N(C(C)C)[C@H]1c1ccc(CO)cc1`, the z-score is -0.104 in assay [1]; 0.836 (inactive) in [2]; -0.18 (inactive) in assay [3]; 0.208 (inactive) in assay [5]; 1.24 (inactive) in assay [6]; 0.32 (inactive) in assay [7]. For the same compound, the z-score in [8] was -0.279 (inactive); in [9] it was -0.316. Besides, the composite z-score in [4] was 0.663 (inactive); in assay [10], 0.109.
